Assay outcomes (PubChem BioAssay)
C diff HTS – C. difficile growth inhibition; growth activity, negative = inhibition, % at 16 µg/mL (by protocol); AID 1259249; 86,000 compounds, 0.25% hits; Clostridium difficile clinical isolate growth, OD600, 24 h; stronger effect = lower value;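 active = mean growth activity at or below -80% and every replicate also at or below -80%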
Tcruzi prolif – inhibitors of T. cruzi proliferation | T. cruzi beta-gal in NIH3T3, GalScreen luminescence, 90 h | inhibition, % at 8.34 µM | 77,000 compounds, 5.9% hits | AID 624255;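 active = mean inhibition above about 93%, with at least 55% of replicates each passing it, limit read from the data, passing the limit was not always enough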
Pf Dd2 growth – P. falciparum Dd2 growth inhibition; AID 1159554; activity change, % at 10 µM; 94,000 compounds, 2.3% hits; SYBR Green, 72 h; stronger effect = lower value; in the data active = activity change below about -80%
Of the large screens only hits and unclear results are named; the others gave an inactive call; ! = not active in a repeat. An excerpt weighted towards active compounds, which were near 6.7% of everything screened.

CC(=O)N(C)C[C@H]1Oc2cc(-c3cncnc3)ccc2S(=O)(=O)N([C@@H](C)CO)C[C@H]1C	none
CCCC(=O)Nc1ccc2c(c1)OC[C@H](C)N(Cc1ccc(F)cc1)C[C@@H](C)[C@H](OC)CN(C)C2=O	Tcruzi prolif inconclusive (no result: C diff HTS)
C[C@H]1CN([C@@H](C)CO)C(=O)c2cc(/C=C/c3ccccc3)cnc2O[C@@H]1CN(C)C(=O)c1cccc(F)c1	Pf Dd2 growth -82.7
C[C@@H]1CN([C@H](C)CO)C(=O)c2cc(C#Cc3ccccc3F)cnc2O[C@H]1CN(C)C(=O)Cc1ccncc1	Pf Dd2 growth -83.7
C/C=C/c1cnc2c(c1)C(=O)N([C@H](C)CO)C[C@H](C)[C@@H](CN(C)Cc1ccc(F)cc1)O2	none
Cc1cccc(-c2ccc(C3[C@@H]4CN(Cc5cccc(F)c5)C[C@H]3N4)cc2)c1 (stereo not given in full)	C diff HTS -97 (no result: Tcruzi prolif)
C[C@@H]1CN([C@@H](C)CO)C(=O)c2cc(NC(=O)CCC(F)(F)F)ccc2O[C@@H](C)CCCCO[C@@H]1CN(C)S(=O)(=O)c1ccc(Cl)cc1	Pf Dd2 growth -86
C[C@@H]1CN([C@H](C)CO)C(=O)c2cc(NS(=O)(=O)c3ccccc3)ccc2O[C@@H](C)CCCCO[C@@H]1CN(C)S(=O)(=O)c1ccc(F)cc1	none
COc1ccc(S(=O)(=O)N[C@H]2C=C[C@@H](CC(=O)N3CCc4ccccc4C3)O[C@@H]2CO)cc1	none (no result: C diff HTS)
C[C@@H]1CCCCO[C@H](CN(C)S(=O)(=O)c2ccc(F)cc2)[C@@H](C)CN([C@@H](C)CO)C(=O)c2cc(NC(=O)Nc3ccc(C(F)(F)F)cc3)ccc2O1	Pf Dd2 growth -85 (no result: C diff HTS)
CCCNC(=O)Nc1ccc2c(c1)C(=O)N(C)C[C@@H](OC)[C@H](C)CN(C(=O)C1CCOCC1)[C@@H](C)CO2	Pf Dd2 growth -87 (no result: C diff HTS)
C[C@@H]1CCCCO[C@H](CN(C)C(=O)C2CCCCC2)[C@@H](C)CN([C@@H](C)CO)C(=O)c2cc(NC(=O)c3ccccc3)ccc2O1	Pf Dd2 growth -85
O=C(NCC[C@H]1CC[C@@H](NC(=O)c2cnccn2)[C@H](CO)O1)Nc1ccc(F)cc1	none
C[C@@H]1CN([C@H](C)CO)C(=O)c2cc(C#Cc3cccc(F)c3)cnc2O[C@@H]1CN(C)C(=O)c1ccccc1F	Pf Dd2 growth -81.2
CC(C)NC(=O)N(C)C[C@@H]1Oc2cc(C#Cc3cccc(F)c3)ccc2S(=O)(=O)N([C@H](C)CO)C[C@@H]1C	none
Cc1noc(C)c1S(=O)(=O)Nc1ccc2c(c1)C(=O)N([C@H](C)CO)C[C@@H](C)[C@@H](CN(C)C(=O)Nc1ccccc1)OCCCC[C@@H](C)O2	Pf Dd2 growth -84
CCNC(=O)[C@H]1[C@H](CO)[C@H]2Cn3c(ccc(-c4ccccc4)c3=O)[C@@H]1N2Cc1cccnc1	none
CO[C@H](CN(C)Cc1nccs1)[C@H](C)CN([C@@H](C)CO)S(=O)(=O)c1ccc(C)cc1	none (no result: C diff HTS)
O=C(Cc1ccncc1)N1CC[C@@H]2[C@@H](CO)Nc3ccc(-c4cccc(F)c4)cc3[C@@H]21	Pf Dd2 growth -92 (no result: Tcruzi prolif)
COc1ccc(NC(=O)Nc2ccc3c(c2)C(=O)N([C@@H](C)CO)C[C@H](C)[C@H](CN(C)Cc2ccccc2)O3)cc1	none
C[C@@H]1CN([C@@H](C)CO)S(=O)(=O)c2ccc(C3=CCCCC3)cc2O[C@@H]1CN(C)CC1CC1	none (no result: C diff HTS)
COc1ccccc1-c1ccc2c(c1)O[C@@H](CN(C)C(C)=O)[C@@H](C)CN([C@H](C)CO)S2(=O)=O	none
COc1ccccc1-c1ccc([C@H]2[C@H](CO)N3CCCCN(Cc4ccncc4)C[C@@H]23)cc1	none
CCCNC(=O)N1C[C@@H](O)COC[C@H]2O[C@H](CC(=O)N[C@H]3CCN(Cc4ccccc4)C3)CC[C@@H]21	none (no result: Pf Dd2 growth)
CCc1nc(N2[C@H](C#N)[C@H](c3ccccc3-c3ccccc3F)[C@@H]2CO)sc1C	Pf Dd2 growth -81 (no result: Tcruzi prolif)
O=C(C[C@@H]1C[C@H]2c3cc(NS(=O)(=O)c4ccc(F)cc4)ccc3O[C@H]2[C@@H](CO)O1)N1CCOCC1	none
Cn1cnc(S(=O)(=O)N2CCCCN3[C@@H](CO)[C@H](c4ccc(-c5ccccc5F)cc4)[C@@H]3C2)c1	none
O=C(c1cccc(F)c1)N1CC[C@@H]2[C@H](CO)Nc3ccc(-c4ccccc4F)cc3[C@@H]21	none
COc1ccc(C#Cc2ccc3c(c2)[C@@H]2[C@@H](CCN2C(=O)C2CCC2)[C@H](CO)N3)cc1	Pf Dd2 growth -87 (no result: Tcruzi prolif)
C[C@H](CO)N1C[C@H](C)[C@H](CN(C)Cc2ccccc2)Oc2cc(-c3ccncc3)ccc2S1(=O)=O	none
Cc1noc(C)c1NC(=O)Nc1ccc2c(c1)CC(=O)N([C@H](C)CO)C[C@@H](C)[C@H](CN(C)S(=O)(=O)c1ccc(Cl)cc1)O2	none
Cc1ccccc1S(=O)(=O)N1[C@H](C#N)[C@H](c2ccc(-c3ccc(F)cc3)cc2)[C@@H]1CO	none
CC=Cc1ccc2n(c1=O)C[C@H]1[C@H](CO)[C@@H](C(=O)NCc3ccncn3)N(C(=O)C3CCCC3)[C@@H]21 (mixture of isomers)	none (no result: Tcruzi prolif)
CO[C@H]1CN(C)C(=O)c2ccc(NC(=O)NC(C)C)cc2OC[C@H](C)N(Cc2ccccc2)C[C@H]1C	none (no result: C diff HTS)
CC(C)CC#Cc1ccc2c(c1)O[C@H](CN(C)C(=O)CC1CC1)[C@H](C)CN([C@@H](C)CO)S2(=O)=O	none (no result: Tcruzi prolif)
C[C@@H]1CCCCO[C@@H](CN(C)S(=O)(=O)c2cccs2)[C@H](C)CN([C@@H](C)CO)C(=O)c2cc(NC(=O)Nc3ccc4c(c3)OCO4)ccc2O1	none
CC(=O)N[C@H]1CC[C@@H](CC(=O)NCC2CCCCC2)O[C@@H]1CO	none
Cc1ccc(S(=O)(=O)N(C)C[C@@H]2OCc3ccccc3-c3ccccc3C(=O)N([C@H](C)CO)C[C@@H]2C)cc1	none (no result: C diff HTS)
COc1ccc(C#Cc2ccc3c(c2)[C@@H]2[C@@H](CCN2C(=O)c2cnccn2)[C@@H](CO)N3)cc1	none
Fc1cccc(-c2ccc(C3[C@@H]4CN(Cc5cncnc5)C[C@H]3N4)cc2)c1 (stereo not given in full)	Pf Dd2 growth -86! (no result: Tcruzi prolif)
C[C@H]1CCCCO[C@@H](CN(C)C(=O)Nc2ccc3c(c2)OCO3)[C@@H](C)CN([C@@H](C)CO)C(=O)c2cc(NC(=O)C3CCCCC3)ccc2O1	none
C[C@H](CO)N1C[C@H](C)[C@H](CN(C)Cc2ccc3c(c2)OCO3)OCCCC[C@H](C)Oc2ccc(NC(=O)Nc3ccc(F)cc3)cc2C1=O	none
COc1ccc(NC(=O)N(C)C[C@@H]2Oc3ncc(-c4cccnc4)cc3C(=O)N([C@@H](C)CO)C[C@H]2C)cc1	none
CO[C@@H]1CN(C)C(=O)c2ccc(NC(=O)c3ccc4c(c3)OCO4)cc2OC[C@@H](C)N(Cc2ccc3c(c2)OCO3)C[C@H]1C	Pf Dd2 growth -85
CCc1csc(N2[C@H](C#N)[C@H](c3ccccc3-c3ccc(F)cc3)[C@H]2CO)n1	Pf Dd2 growth -93 (no result: Tcruzi prolif)
